This passage reports growth results from PubChem BioAssay (NCI).

Molecules are shown by their SMILES. The panel holds about 83,000 compounds, 20% with a hit somewhere; the sample as a whole holds those more often.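 In brief: 96-well plates, 48 h treatment, single concentration, percent growth endpoint.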 Calls of active or inactive are those of the source. Rule for the calls: active = growth percent below 10; inactive = the rest.

For one assay, the system named is SF-539 CNS. The assay is described as follows: NCI-60 one-dose screen, 48 h (100 = growth as untreated, 0 = no growth, -100 = all killed). The note with it: 10 µM.
Turning to `CCCCCCCNc1nc(C=O)ncc1-c1ccc(C(F)(F)F)cc1`, the growth is 107% (inactive). With `C#Cc1ccc(-n2c(/C=C/c3ccc4ccccc4n3)nc3ncccc3c2=O)cc1`, the growth was -17.6% (active). With `O=C1c2ccc3c4c(ccc(c24)C(=O)N1CCNCc1ccccc1)C(=O)N(CCNCc1ccccc1)C3=O`, the growth is -54.2% (active). Consider `CCN(CC)Cc1cc(Nc2ccnc3cc(Cl)ccc23)ccc1OC`, for which the growth was 62.7% (inactive).

As for `Nc1ccc2c(c1)C1(CCC2)NC(=O)NC1=O` (stereo unspecified), the growth was 93% (inactive).

Turning to `O=C(Nc1cccc(Cl)c1)Nc1nccs1`, the growth was 88.4% (inactive). Take `N=C(N)c1ccc(-c2ccc(-c3cccs3)s2)s1`: the growth is 25.9% (inactive).

Consider `O=C1NC(=O)N(Cc2ccccc2)CC1Br` (stereo unspecified), for which the growth was 86.5% (inactive). Turning to `COc1cc(C(=O)N2CCN(c3ccccc3OC)CC2)c(N)cc1OCCCN1CCN(c2ccccc2OC)CC1`, the growth is 89.9% (inactive). Regarding `CN(C)CCN=c1nc2c(c(N)n1-c1ccccc1)c(=S)n(-c1ccccc1)c(=S)n2-c1ccccc1`, the growth was -86.9% (active). For `CCOC(=O)c1ccc(NC(=O)Nc2ncc(Cl)cc2Cl)cc1`, the growth was 96.2% (inactive).

For `CN(C)N=Nc1nn(C(=O)Nc2ccc(Cc3ccccc3)cc2)c2ccccc12`, the growth is 4.93% (active). Consider `CC(=O)N(C)c1ccc(Nc2ccc(Nc3ccc(N(C)C(C)=O)cc3)c3c2C(=O)c2ccccc2C3=O)cc1`, for which the growth is 76.3% (inactive). Regarding `CCOC(=O)C1(CC(C)C)CCOC1=O` (stereo unspecified), the growth is 97.7% (inactive). On the same count and under the same terms, with `COc1ccc2c(c1)nc(N)c1c3cccnc3cn21` the figure was 10.2% (inactive); with `CSCCCNC(=O)c1ccc2c(c1)/C(=C/c1[nH]c(C)cc1C)C(=O)N2`, 13.2% (inactive); with `COc1cc(Cl)cc(-c2nn(-c3cccc(NC(=O)Nc4ccc(Cl)c(Cl)c4)c3)cc2-c2ccncc2)c1`, 20.9% (inactive). Same read-out and setting: with `CC1=C(N2CCOCC2)C(N2CCOCC2)=C(C)C(=O)C1=O` the figure was 103% (inactive).

Consider `COc1cc(-c2nc(Nc3nc4ccccc4s3)[nH]c(=O)c2C#N)cc(OC)c1O`, for which the growth is 108% (inactive).

Regarding `COc1ccc(CN2CCC(N3CCCC3=O)c3cc(Cl)ccc32)cc1` (stereo unspecified), the growth was 110% (inactive). Turning to `CC(=O)O[C@]1(C)CC[C@H]2[C@H](CNCCc3ccc(Cl)cc3)C(=O)O[C@@H]2C2=C(C)C(=O)C[C@H]21`, the growth was 106% (inactive). Take `COc1ccc(-c2nn(-c3cccc(NC(=O)Nc4cc(C(F)(F)F)cc(C(F)(F)F)c4)c3)cc2-c2ccncc2)cc1Cl`: the growth is -42.9% (active). `CN(CCc1ccccn1)c1ccccc1`: the growth is 94.1% (inactive). As for `COc1ccc(N=C2C(=Nc3ccc(OC)cc3)N(c3ccc(N(C)C)cc3)C(=S)N2c2ccc(OC)cc2)cc1`, the growth is 54.2% (inactive). As for `COc1cc2nc(Nc3cccc(NC(C)=O)c3)nc(N)c2cc1OC`, the growth is 101% (inactive).

As for `C#Cc1ccc(-n2c(/C=C/c3ccc(Cl)c(F)c3)nc3ncccc3c2=O)cc1`, the growth was 1.03% (active). Same read-out and setting: with `COc1cccc(Cn2c(-c3nonc3N)nc3ccccc32)c1` the figure was -34.6% (active); with `c1ccc([I+]c2ccccc2)cc1`, 68.9% (inactive).

With `O=C(c1cccs1)c1ccccc1Cc1ccccc1`, the growth is 112% (inactive). On the same count and under the same terms, to `COc1ccc(-c2ccc(-c3ccc(C(=N)N)cn3)o2)cc1` belongs 79.7% (inactive). Turning to `Nc1c(C(=O)Nc2cccc3ccccc23)sc2nc3c(cc12)C(=O)CCC3`, the growth was -13.1% (active).

On to `COc1ccc(Nc2ccnc(NCCNc3ccnc4cc(Cl)ccc34)n2)cc1`, for which the growth is -14.4% (active). On to `O=C(Nc1ccc(Cl)c([N+](=O)[O-])c1)Nc1nc2ccccc2s1`, for which the growth is 83.6% (inactive).

For `COc1cc(C(=O)/C=C/c2cc(-c3cc(OC)c(OC)c(OC)c3)n[nH]2)cc(OC)c1OC`, the growth is -56.2% (active). With `CC(=O)N1C/C(=C/c2ccc(Cl)cc2)C(=O)/C(=C/c2ccc(Cl)cc2)C1`, the growth was -39.4% (active).

As to `COc1cc(/C=N/NC(=O)c2ccccc2Nc2cccc(C(F)(F)F)c2)cc(OC)c1OC`, the growth was -0.572% (active). Turning to `O=C1N=NC2=C1c1c3ccccc3c(O)n1CC2`, the growth is 94.9% (inactive).

For `CS(=O)(=O)Nc1cccc(-c2cc(-c3ccccc3Cl)c(C#N)c(N)n2)c1`, the growth is -14.4% (active).

With `N#Cc1ncc(-c2ccc(C(F)(F)F)cc2)c(NCc2cc(C(F)(F)F)cc(C(F)(F)F)c2)n1`, the growth is 66.4% (inactive).

In another assay the test system is UACC-257 melanoma. Described as above. The note with it: 10 µM.
For `CCCCCCCNc1nc(C=O)ncc1-c1ccc(C(F)(F)F)cc1`, the growth is 107% (inactive). Take `C#Cc1ccc(-n2c(/C=C/c3ccc4ccccc4n3)nc3ncccc3c2=O)cc1`: the growth is -72.9% (active). Take `O=C1c2ccc3c4c(ccc(c24)C(=O)N1CCNCc1ccccc1)C(=O)N(CCNCc1ccccc1)C3=O`: the growth is 95.8% (inactive). With `CCN(CC)Cc1cc(Nc2ccnc3cc(Cl)ccc23)ccc1OC`, the growth was 94.4% (inactive).

Turning to `O=C(Nc1cccc(Cl)c1)Nc1nccs1`, the growth is -10.8% (active). Turning to `N=C(N)c1ccc(-c2ccc(-c3cccs3)s2)s1`, the growth is -68.5% (active). Consider `O=C1NC(=O)N(Cc2ccccc2)CC1Br` (stereo unspecified), for which the growth is 82.1% (inactive). With `COc1cc(C(=O)N2CCN(c3ccccc3OC)CC2)c(N)cc1OCCCN1CCN(c2ccccc2OC)CC1`, the growth was 104% (inactive). On the same count and under the same terms, to `CN(C)CCN=c1nc2c(c(N)n1-c1ccccc1)c(=S)n(-c1ccccc1)c(=S)n2-c1ccccc1` belongs -74.6% (active); to `CCOC(=O)c1ccc(NC(=O)Nc2ncc(Cl)cc2Cl)cc1`, 14.7% (inactive); to `CN(C)N=Nc1nn(C(=O)Nc2ccc(Cc3ccccc3)cc2)c2ccccc12`, 29.3% (inactive). `CC(=O)N(C)c1ccc(Nc2ccc(Nc3ccc(N(C)C(C)=O)cc3)c3c2C(=O)c2ccccc2C3=O)cc1`: the growth is 74.5% (inactive). As to `CCOC(=O)C1(CC(C)C)CCOC1=O` (stereo unspecified), the growth is 97.7% (inactive).

Take `COc1ccc2c(c1)nc(N)c1c3cccnc3cn21`: the growth is 67.1% (inactive). Take `CSCCCNC(=O)c1ccc2c(c1)/C(=C/c1[nH]c(C)cc1C)C(=O)N2`: the growth was 48.9% (inactive). On to `COc1cc(Cl)cc(-c2nn(-c3cccc(NC(=O)Nc4ccc(Cl)c(Cl)c4)c3)cc2-c2ccncc2)c1`, for which the growth is -11.5% (active). For `CC1=C(N2CCOCC2)C(N2CCOCC2)=C(C)C(=O)C1=O`, the growth was 91.5% (inactive). On to `COc1cc(-c2nc(Nc3nc4ccccc4s3)[nH]c(=O)c2C#N)cc(OC)c1O`, for which the growth was 102% (inactive).

As for `COc1ccc(CN2CCC(N3CCCC3=O)c3cc(Cl)ccc32)cc1` (stereo unspecified), the growth is 112% (inactive). As for `CC(=O)O[C@]1(C)CC[C@H]2[C@H](CNCCc3ccc(Cl)cc3)C(=O)O[C@@H]2C2=C(C)C(=O)C[C@H]21`, the growth was 76.4% (inactive). Take `COc1ccc(-c2nn(-c3cccc(NC(=O)Nc4cc(C(F)(F)F)cc(C(F)(F)F)c4)c3)cc2-c2ccncc2)cc1Cl`: the growth was -31% (active). Turning to `CN(CCc1ccccn1)c1ccccc1`, the growth was 99.7% (inactive). In the case of `COc1ccc(N=C2C(=Nc3ccc(OC)cc3)N(c3ccc(N(C)C)cc3)C(=S)N2c2ccc(OC)cc2)cc1`, the growth was 76.1% (inactive). The same measure, in the same setting: to `COc1cc2nc(Nc3cccc(NC(C)=O)c3)nc(N)c2cc1OC` belongs 98.3% (inactive). Consider `C#Cc1ccc(-n2c(/C=C/c3ccc(Cl)c(F)c3)nc3ncccc3c2=O)cc1`, for which the growth is -65.1% (active). As to `COc1cccc(Cn2c(-c3nonc3N)nc3ccccc32)c1`, the growth was 49.2% (inactive). Take `c1ccc([I+]c2ccccc2)cc1`: the growth is 78.6% (inactive). On to `O=C(c1cccs1)c1ccccc1Cc1ccccc1`, for which the growth is 92.8% (inactive). Take `COc1ccc(-c2ccc(-c3ccc(C(=N)N)cn3)o2)cc1`: the growth was 62.8% (inactive).

For `Nc1c(C(=O)Nc2cccc3ccccc23)sc2nc3c(cc12)C(=O)CCC3`, the growth was 45% (inactive). The same measure, in the same setting: to `O=C(Nc1ccc(Cl)c([N+](=O)[O-])c1)Nc1nc2ccccc2s1` belongs 91.8% (inactive); to `COc1cc(C(=O)/C=C/c2cc(-c3cc(OC)c(OC)c(OC)c3)n[nH]2)cc(OC)c1OC`, -1.5% (active); to `CC(=O)N1C/C(=C/c2ccc(Cl)cc2)C(=O)/C(=C/c2ccc(Cl)cc2)C1`, -32.2% (active). On to `COc1cc(/C=N/NC(=O)c2ccccc2Nc2cccc(C(F)(F)F)c2)cc(OC)c1OC`, for which the growth is 49.6% (inactive). Same read-out and setting: to `O=C1N=NC2=C1c1c3ccccc3c(O)n1CC2` belongs 8.27% (active). Same read-out and setting: with `CS(=O)(=O)Nc1cccc(-c2cc(-c3ccccc3Cl)c(C#N)c(N)n2)c1` the figure was 74.3% (inactive). As to `N#Cc1ncc(-c2ccc(C(F)(F)F)cc2)c(NCc2cc(C(F)(F)F)cc(C(F)(F)F)c2)n1`, the growth is 28.7% (inactive).
